Experiment [1] concerns the target Luciferin 4-monooxygenase (Photinus pyralis) (UniProt P08659). Put plainly: Biochemical firefly luciferase enzyme assay for NPC (AID 624030).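 Also: purified P. pyralis luciferase at 10 nM with luciferin and ATP substrate; 0% = DMSO and -100% = full luciferase inhibition by PTC124 control; nearly all actives have a fitted effect of over 70% in size.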 The gist of the method:
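Direct inhibition of firefly luciferase enzyme (10 nM final, 50 mM Tris Acetate) assessed by luminescence within 5 minutes. Percent activity scaled between DMSO and PTC124 positive control, with concentration-effect curves classified by fit quality and response.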

Experiment [2] in a line: S16 Schwann cell viability assay (CellTiter-Glo assay) (AID 624031). Also: nearly all actives have a fitted effect of over 70% in size. Also: potency is read from the fitted curve at half-maximal effect. The gist of the method:
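Cells were seeded at 500-750 per well in phenol red-free DMEM with 10% FBS and left overnight. Compounds or DMSO were pinned in, incubation ran 24 h at 37 °C/5% CO2, then CellTiter-Glo reagent was added and luminescence measured.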
Background: ATP-based viability assays read luminescence as a measure of living cells.

A short description of experiment [3]: qHTS of Trypanosoma Brucei Inhibitors: LOPAC Validation (AID 624147). Also: 0% is about no effect. The gist of the method:
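Quantitative HTS: titrated library compounds versus trypanosomal pyruvate kinase in TEA buffer (pH 7.2) containing KCl, MgCl2, BSA and Tween-20. Reactions were initiated with ADP, 130 uM final. Kinase-Glo Plus luminescence was read after 45 min at RT.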
For orientation: Quantitative high-throughput screening tests each substance at several concentrations.

Experiment [4] addresses Glucagon-like peptide 1 receptor (Homo sapiens) (UniProt P43220). Put plainly: qHTS of GLP-1 Receptor Agonists: LOPAC Validation (AID 624148).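 Also: luminescence from a luciferase reporter switched on by cAMP; 0% is about no effect; higher luminescence signal means agonism.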 An outline of the steps:
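Agonism scored as increased luciferase luminescence driven by cAMP in HEK293 clones carrying GLP-1R. Cells settled 12 hours, received compound for 4-6 hr at 37 deg C, 5% CO2, and were read after 12 min detection reagent at RT.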

The nature of experiment [5]: qHTS of Nrf2 Activators: LOPAC Validation (AID 624149). Also: 0% is about no effect. An outline of the steps: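 Luminescence read-out of ARE-luciferase activation: AREc32_Fluc cells treated with compounds for 24 hr at 37 deg C, then lysed with Steady-Glo for 30 min at room temperature before reading.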
Experiment [6] is described as follows: HTS Assay for Allosteric Antagonists of the Human D2 Dopamine Receptor: Hit Validation in HTRF (AID 624455).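 Also: stable D1 dopamine receptor cell line scored for blocking the D1 response; % is scaled to controls: 0 for no effect and ±100 for the full control effect.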 An outline of the steps: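 First, antagonism was screened by calcium flux in a force-coupled, inducible Hek293 Trex D2 line challenged with EC80 dopamine. Hits then went into an HTRF assay in cells stably expressing D1, testing inhibition of the D1 response.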
A general note: In TR-FRET formats the signal depends on donor and acceptor labels being close together.

Experiment [7] in a line: S16 Schwann cell PMP22 intronic element firefly luciferase assay (AID 624032). Also: nearly all actives have a fitted effect of over 30% in size. Also: potency is read from the fitted curve at half-maximal effect. The gist of the method: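 Luciferase reporter of PMP22 intronic-element expression in stably transfected S16 rat Schwann cells, read by ONE-Glo luminescence after 24 h compound exposure at 37 C. Activity scaled between DMSO (0%) and positive-control PTC124; concentration-effect curves quality-classified.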

The nature of experiment [8]: Cytotoxicity counterscreen for NFkB agonists and antagonists (AID 624476). Also: % is scaled to controls: 0 for no effect and ±100 for the full control effect.
A short description of experiment [9]: qHTS Assay for Identification of Small Molecule Agonists for NFkB Signaling Pathway. (AID 624478).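 Also: compounds tested together with TNF alpha at its EC50 of 10 pM; 0% is about no effect.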 An outline of the steps: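 ME-180 cervical carcinoma, stable NFkB-RE beta-lactamase reporter; 1000 cells/well, overnight attachment; cpd + TNF alpha 10 pM final, 5 h 37 C; LiveBLAzer 2 h RT; FRET 460/530 nm, ex 405 nm.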
The nature of experiment [10]: Cell Proliferation Assay against the TMD8 Cell Line (AID 651645).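 Also: cells exposed to compound for 48 h before reading.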 Particulars: TMD8 DLBCL cell line proliferation/viability; at 46.1 µM (top of the series) unless noted. The gist of the method: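 Seed log-phase TMD8 cells in RPMI containing 5% FBS, add compounds at once, incubate 48 hours at 37C. Equilibrate to room temperature, add CellTiter-Glo, read luminescence after 15 minutes and express relative to DMSO and bortezomib controls.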

Experiment [11] is described as follows: qHTS Assay for Identification of Small Molecule Antagonists for NFkB Signaling Pathway. (AID 624479; calls by dose curve;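 also: pathway stimulated with TNF alpha; % is scaled to controls: 0 for no effect and ±100 for the full control effect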).
Experiment [12] in a line: Cell Proliferation Assay against the HBL1 Cell Line (AID 651646).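 Also: cells exposed to compound for 48 h before reading.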 Particulars: HBL1 DLBCL cells; at 92.2 µM (top of the series) unless noted. An outline of the steps:
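Luminescent ATP read-out (CellTiter-Glo) after 48 h compound exposure of HBL1 cells at 37 °C; percent activity was scaled between DMSO as 100% and 9.2 uM bortezomib (final) as 0%.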

Experiment [13] is described as follows: S16 Schwann cell PMP22 intronic element beta-lactamase assay (AID 624044; calls by dose curve;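 also: 0% = DMSO and -100% = potassium clavulanate positive control; nearly all actives have a fitted effect of over 15% in size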). Conditions: S16 rat Schwann cells, PMP22 element beta-lactamase FRET, 24 h; ratio activity, negative = inhibition: at 38.3 µM (top of the series). An outline of the steps:
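Rat S16 Schwann cells with beta-Lac driven by a PMP22 intronic element, compound-treated 24 h at 37 °C. LiveBLAzer FRET B/G read: 460 nm normalized to potassium clavulanate vs DMSO; 535 nm FRET as viability; concentration-effect curves classified.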

Here are results for 37 compounds from PubChem BioAssay (NCATS).

Results filed as inconclusive are left out. Active and inactive are the calls of the source. Unless noted, calls follow the shape of the dose curve; as a rule, active = well fitted curve in the direction sought with a large enough effect; inconclusive = small, poorly fitted or top-dose-only effect, or another doubt; inactive = no such curve, though single readings can be large; an effect the other way counts as inactive or inconclusive.

Chain of Luciferin 4-monooxygenase (Photinus pyralis) (P08659 whole entry, looked up): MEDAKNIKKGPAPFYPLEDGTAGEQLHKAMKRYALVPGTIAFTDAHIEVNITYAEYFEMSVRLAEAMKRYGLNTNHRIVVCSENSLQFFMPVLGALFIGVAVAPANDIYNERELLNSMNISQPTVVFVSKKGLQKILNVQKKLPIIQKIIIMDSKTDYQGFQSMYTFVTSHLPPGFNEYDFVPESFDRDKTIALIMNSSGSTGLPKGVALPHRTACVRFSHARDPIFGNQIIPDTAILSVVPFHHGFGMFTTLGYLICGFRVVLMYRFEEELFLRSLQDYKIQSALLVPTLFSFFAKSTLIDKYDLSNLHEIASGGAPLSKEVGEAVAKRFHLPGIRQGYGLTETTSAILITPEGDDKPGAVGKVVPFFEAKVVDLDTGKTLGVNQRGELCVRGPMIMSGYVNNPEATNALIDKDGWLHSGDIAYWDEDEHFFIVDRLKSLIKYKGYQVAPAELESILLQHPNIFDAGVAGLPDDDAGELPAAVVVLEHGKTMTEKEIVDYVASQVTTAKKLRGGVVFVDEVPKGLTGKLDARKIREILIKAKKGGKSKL
Chain of Glucagon-like peptide 1 receptor (Homo sapiens) (P43220 whole entry, looked up): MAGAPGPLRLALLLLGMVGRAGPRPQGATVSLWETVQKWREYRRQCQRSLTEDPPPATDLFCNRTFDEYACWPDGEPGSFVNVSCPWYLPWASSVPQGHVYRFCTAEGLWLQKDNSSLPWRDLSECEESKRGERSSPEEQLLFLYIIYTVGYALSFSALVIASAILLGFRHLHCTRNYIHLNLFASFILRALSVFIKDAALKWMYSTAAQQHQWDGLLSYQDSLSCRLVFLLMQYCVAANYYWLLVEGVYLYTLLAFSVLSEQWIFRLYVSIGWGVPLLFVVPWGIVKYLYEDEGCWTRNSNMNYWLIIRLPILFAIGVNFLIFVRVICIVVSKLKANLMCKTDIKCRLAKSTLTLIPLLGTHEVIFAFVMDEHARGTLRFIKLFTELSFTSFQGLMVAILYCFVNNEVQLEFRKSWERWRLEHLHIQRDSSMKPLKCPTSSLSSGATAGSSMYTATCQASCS

`CO/N=C1\CN(c2nc3c(cc2F)c(=O)c(C(=O)O)cn3C2CC2)CC1CN` (centres undefined): the Potency entry in [1] and in experiment [2] was “inactive” in each case.
For the compound `CC[C@H](C)C(=O)O[C@H]1CCC=C2C=C[C@H](C)[C@H](CC[C@@H]3C[C@@H](O)CC(=O)O3)[C@H]21`, the result in experiment [3], in [4] and in [6] was inactive. In addition, in experiment [5], the Potency result was “inactive”.
Take `Oc1ccc(Cl)cc1Sc1cc(Cl)ccc1O`: the Potency result in experiment [1] and in experiment [7] was “inactive” throughout.
In the case of `COc1cc2c(cc1O)CC[C@@H]1[C@@H]2CC[C@]2(C)[C@@H](O)CC[C@@H]12`, the result in experiment [3], in experiment [4], in [6] and in experiment [9] was inactive. Besides, the Potency entry in [5] and in [8] was “inactive” throughout. Besides, the viability (% of control) in [10] turned out to be 24.3%.
For the compound `CCCCOc1ccc(OCCCN2CCOCC2)cc1`, the Potency result in experiment [1], in experiment [2] and in [7] was “inactive” throughout.
As for `Cc1cccc(C)c1NC(=O)CN1CCN(CCCC(c2ccc(F)cc2)c2ccc(F)cc2)CC1`, the Potency entry in experiment [1] and in experiment [7] was “inactive” each time.
As for `Nc1ccn([C@@H]2O[C@H](CO)[C@@H](O)C2(F)F)c(=O)n1`, the Potency result in experiment [8] and in [11] was “inactive” in each case. Also, the outcome in experiment [9] was inactive. Moreover, the viability (% of control) in experiment [10] was found to be 1.47% [at 92.2 µM]. For the same compound, the viability, percent of control in [12] was 55.7%.
Take `COc1cc2c(cc1OC)C(C(C(=O)N(CCc1ccc(OC)c(OC)c1OC)CCc1ccc(OC)c(OC)c1OC)c1ccccc1)=NCC2` (centres undefined): the Potency entry in experiment [1], in [2] and in [13] was “inactive” each time. Further, in experiment [7], the Potency was 28.7 µM (active).
Consider `NCCCC[C@H](N[C@@H](CCc1ccccc1)C(=O)O)C(=O)N1CCC[C@H]1C(=O)O`, for which, in [1], the Potency result is “inactive”.
Turning to `CCCOC(C(=O)OC1CCN(C)CC1)(c1ccccc1)c1ccccc1`, the Potency entry in experiment [1], in [7] and in experiment [13] was “inactive” each time.
`COc1cccc(CCc2ccccc2OCC(CN(C)C)OC(=O)CCC(=O)O)c1` (centres undefined): the Potency result in [1], in [7] and in [13] was “inactive” throughout.
Take `COC(=O)C1=C(C)NC(C)=C(C(=O)O[C@@H]2CCCN(Cc3ccccc3)C2)[C@@H]1c1cccc([N+](=O)[O-])c1`: the Potency entry in experiment [1] is “inactive”.
On the same count and under the same terms, with `COC(=O)CCc1ccc(OCC(O)CNC(C)C)cc1` (centres undefined) the entry was “inactive”.
With `CC(C)COC(=O)OCN1C(=O)CN(CCN2CC(=O)N(COC(=O)OCC(C)C)C(=O)C2)CC1=O`, the Potency result in experiment [1], in experiment [2], in experiment [7] and in experiment [5] was “inactive” each time. For the same compound, the compound was classed as inactive in experiment [3], in experiment [4] and in [6].
For `CN(C(=O)CN(CCO)CC(=O)N(C)C(C)(C)Cc1ccccc1)C(C)(C)Cc1ccccc1`, the Potency entry in experiment [1], in [2] and in [7] was “inactive” each time.
For the compound `CC(C)(C)CC(C)(C)c1ccc(O)c(Cc2ccc(Cl)cc2Cl)c1`, the Potency entry in experiment [1] was “inactive”. The Potency in experiment [7] was 36.1 µM (active).
`CCN(CCCc1ccccc1)CCCc1ccccc1`: the Potency entry in experiment [1] and in [2] was “inactive” each time.
On to `CCCCCCCCCCCCCCCC[N+](C)(C)CC`, for which, in [1], the Potency entry is “inactive”. For the same compound, the Potency in [7] was 14.4 µM (active).
`CCOc1ccc(Cc2nccc3cc(OCC)c(OCC)cc23)cc1OCC`: the Potency entry in experiment [1] and in [2] was “inactive” in each case. In addition, the Potency in experiment [7] was 2.45 µM (active).
Turning to `Cc1c(C)n(Cc2ccccc2)c2ccc(C(=O)OCCN(C)C)cc12`, the Potency result in experiment [7] and in experiment [13] was “inactive” throughout.
`Cc1ccc(C(=O)C(C)CN2CCCCC2)cc1` (centres undefined): in experiment [1], the Potency result was “inactive”.
On to `CCCCCCC[N+](CC)(CC)CCCCc1ccc(Cl)cc1`, for which the Potency result in experiment [1] and in experiment [2] was “inactive” throughout.
With `COc1cc2c(cc1OC)C(=O)C(CC1CCN(Cc3ccccc3)CC1)C2` (centres undefined), the Potency entry in [1] is “inactive”.
Regarding `CC(CCc1ccccc1)NCC(O)c1ccc(O)c(C(N)=O)c1` (centres undefined), the outcome in experiment [3], in [4] and in experiment [6] was inactive. The Potency result in [5] is “inactive”.
Consider `Cc1onc(-c2c(Cl)cccc2Cl)c1C(=O)N[C@@H]1C(=O)N2[C@@H]1SC(C)(C)[C@@H]2C(=O)O`, for which the Potency result in [1] is “inactive”.
As to `CC(C)(C)CC(C)(C)c1ccc(OCCOCC[N+](C)(C)Cc2ccccc2)cc1`, the Potency result in [1] was “inactive”. In addition, the Potency in [2] is 32.2 µM (active).
`Cc1ccc(Nc2c(F)cccc2Cl)c(CC(=O)O)c1`: in [1], the Potency result is “inactive”.
`CCCN1CCCC[C@H]1C(=O)Nc1c(C)cccc1C`: the Potency entry in experiment [1], in experiment [2] and in experiment [7] was “inactive” throughout.
Regarding `CCN1CCC[C@H]1CNC(=O)c1c(OC)ccc(Br)c1OC`, the Potency entry in experiment [1], in [2] and in experiment [7] was “inactive” each time.
Turning to `CNCCC(Oc1ccccc1C)c1ccccc1` (centres undefined), the Potency entry in [1], in [13] and in [5] was “inactive” in each case. Further, the compound was called inactive in experiment [3] and in [4].
In the case of `O=S1(=O)c2cccc3cccc(c23)N1CCCN1CCN(c2ccc(F)cc2)CC1`, the Potency result in experiment [1], in experiment [2] and in experiment [7] was “inactive” throughout. The ratio activity, negative = inhibition in experiment [13] was -2.31% (active).
For the compound `CC1(C)OC[C@@H](COC(=O)CCc2ccc(OC[C@@H](O)CNCCNC(=O)N3CCOCC3)cc2)O1`, the Potency entry in experiment [1] was “inactive”.
As to `CC(C)N=C(N)/N=C(\N)Nc1ccc(Cl)cc1`, the Potency result in experiment [1] and in experiment [2] was “inactive” in each case.
On to `COc1ccc(CCN2CCC(Nc3nc4ccccc4n3Cc3ccc(F)cc3)CC2)cc1`, for which, in [1], the Potency entry was “inactive”. The Potency in experiment [2] is 16.1 µM (active); in experiment [7], 20.3 µM (active).
The corresponding values for `C[C@H]1[C@H](NC(=O)/C(=N/OC(C)(C)C(=O)O)c2csc(N)n2)C(=O)N1S(=O)(=O)O` (stereo in doubt) are “inactive”, “inactive” and “inactive”.
For `O=C1OCCN1/N=C/c1ccc([N+](=O)[O-])o1`, the Potency result in experiment [1] and in experiment [2] was “inactive” each time.
In the case of `CC(C)NC[C@@H](O)COc1cccc2ccccc12`, the Potency entry in [1] and in experiment [2] was “inactive” each time.
